Screening data as filed in PubChem.
NSD2 HMT inh: inhibitors of human histone methyltransferase NSD2. AID 743445. 0.54% of 310,000 active. inhibition, % at 12.5 µM. NSD2 peptide methylation, AlphaScreen, 120 min; in the data active means inhibition above about 50%
ARNT TACC3 PPI: disruptors of human ARNT/TACC3 interaction; Q9Y6A5; AlphaScreen His-ARNT PAS-B/GST-TACC3 binding, luminescence; TACC3 fragment carries E629A point mutation; inhibition, % at 9.99 µM; 0.66% of 390,000 active;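 active means mean inhibition of replicates at least 50% and at least half of replicates each reaching 50%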
PfHsp90 yeast 2: growth inhibition of yeast expressing Plasmodium Hsp90; 0.32% of 310,000 active; S. cerevisiae expressing PfHsp90, BacTiter-Glo ATP, 48 h; yeast lacking PDR1 and PDR3 efflux regulators; inhibition, % at 9.4 µM; AID 504621;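 active means every replicate shows inhibition above about 80%, whatever the replicate mean, limit read from the data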
SIRT5 block: inhibitors of human sirtuin-5 desuccinylase; Q9NXA8; Purified SirT5, succinyl-peptide AMC, trypsin-coupled fluorescence; inhibition, % at 15 µM; 1.1% of 330,000 active; in the data active means inhibition above about 15%
CASP6 VEID inh: inhibitors of human caspase-6; purified caspase-6, Z-VEID-R110 cleavage fluorescence; inhibition, % at 12.5 µM; 0.53% of 350,000 active; AID 686996;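 active means mean inhibition across replicates at least about 35%, with every replicate also reaching that limit, limit read from the data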
Target sequence (P55212 24-179 limits assumed): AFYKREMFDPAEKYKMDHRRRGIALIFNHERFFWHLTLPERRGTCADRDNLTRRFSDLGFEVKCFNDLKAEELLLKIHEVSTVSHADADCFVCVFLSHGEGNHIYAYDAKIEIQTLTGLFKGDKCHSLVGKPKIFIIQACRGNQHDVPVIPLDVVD
Target sequence (P55212 194-293 limits assumed): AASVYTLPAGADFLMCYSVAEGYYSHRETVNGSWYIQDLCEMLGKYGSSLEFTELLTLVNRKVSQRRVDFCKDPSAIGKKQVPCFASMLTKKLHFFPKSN
AlphaScreen art: interferes with AlphaScreen signal, flagging NSD2 false positives | shares compounds with NSD2 HMT inh | AlphaScreen artifact counterscreen, preloaded methylated H4 peptide | AC35, µM (highest dose often 10 µM) | 9.4% of 1,500 active | AID 1053174; call rule not given here
Hits are given with their value; n = inactive; x = no result given; + = active, no number. This is a sample that favours compounds with a hit; in the whole collection about 2.1% have one here.

SMILES	NSD2 HMT inh	ARNT TACC3 PPI	PfHsp90 yeast 2	SIRT5 block	CASP6 VEID inh	AlphaScreen art
CC1Cc2ccccc2N1C(=O)COc1cccc(-n2cnnn2)c1 (stereo unspecified)	129.5	n	n	x	x	n
CCOc1cc(N2CCOCC2)c(OCC)cc1NC(=O)C(C)C	n	n	n	n	n	x
N#C/C(=C\c1ccc(-c2ccc(C(=O)O)cc2)o1)C(=O)NCC1CCCO1 (stereo unspecified)	54.4	n	n	x	x	n
Cc1ccc(C(C(=O)NC(C)(C)C)N(Cc2ccco2)C(=O)CCC(=O)Nc2ccccn2)cc1 (stereo unspecified)	n	n	n	n	n	x
COc1ccc(-c2nnc3n2N=C(C)CS3)cc1	68	n	x	x	x	n
COc1ccc(NC(=O)Nc2ccc3c(c2)C(=O)N([C@@H](C)CO)C[C@H](C)[C@H](CN(C)S(=O)(=O)c2ccc(C)cc2)OCCCC[C@H](C)O3)cc1	x	n	x	n	n	x
Cc1cccc(-c2ccc([C@@H]3[C@H](CO)N4C(=O)CN(C(=O)c5ccccc5)C[C@@H]34)cc2)c1	x	x	x	n	n	x
CN1CCCCc2c1nc1ccccc1c2N (tested in a mixture with another compound)	83	n	n	x	x	n
COc1ccccc1NS(=O)(=O)c1ccc(N/N=C/c2ccccc2OCC(=O)O)c([N+](=O)[O-])c1	x	n	n	n	n	x
O=C(C1CC1)N1[C@H](CO)[C@@H]2c3ccccc3N(S(=O)(=O)c3ccc(F)cc3)C[C@@H]21	x	n	x	n	n	x
O=C(NNC(=O)c1ccc(NC(=O)C2CC2)cc1)c1ccc(F)cc1	52.3	n	n	n	n	n
C/[N+]([O-])=C1\Cc2ccccc2C1=O	61.0	n	n	x	x	n
COc1ccc(CN(C)C[C@@H]2OCCCC[C@@H](C)Oc3ccc(NC(=O)c4ccccc4)cc3C(=O)N([C@@H](C)CO)C[C@H]2C)cc1	x	n	x	n	n	x
